This note sets out measurements from PubChem BioAssay AID1952 (The Scripps Research Institute Molecular Screening Center, 2009).

Molecules are shown by their SMILES. The whole screen tested about 2,400 compounds, of which about 1,200 (50%) were called active. The set was probably picked from earlier hits. The list is a sample of the results. A number with no mark means an inactive call. Rule as the data show it: active = inhibition above about 24%; inactive = the rest.

Neuropeptides B/W receptor type 1 (Homo sapiens), sequence (P48145 whole entry, looked up): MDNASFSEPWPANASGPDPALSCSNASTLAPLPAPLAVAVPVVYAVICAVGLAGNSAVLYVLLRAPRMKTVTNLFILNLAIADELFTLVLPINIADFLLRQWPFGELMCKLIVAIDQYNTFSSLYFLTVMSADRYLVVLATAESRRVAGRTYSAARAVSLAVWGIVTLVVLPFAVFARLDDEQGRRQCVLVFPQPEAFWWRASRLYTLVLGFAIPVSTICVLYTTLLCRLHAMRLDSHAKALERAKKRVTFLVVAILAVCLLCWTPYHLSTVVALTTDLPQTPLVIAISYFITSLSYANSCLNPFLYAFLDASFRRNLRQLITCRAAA

The test addresses Neuropeptides B/W receptor type 1 (Homo sapiens) (UniProt P48145). The test is described as follows: GPR7 receptor antagonists, confirmation, cell-based, fluorescence, single concentration (AID 1952).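 Also: stimulated with the GPR7 agonist NPW; 0% = agonist plus vehicle and 100% = vehicle alone without agonist.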 The note with it: GPR7-expressing cells, calcium fluorescence antagonist mode; at 4.4 µM; stronger effect = higher value.
By inhibition is commonly meant the relative decrease from the control value, in per cent. Turning to `COc1cc(OC)cc(C(=O)N[C@H](C(=O)OCC(=O)NC(C)c2ccccc2)C(C)C)c1` (stereo not given in full), the inhibition is 79.4% (active).
For `CS(=O)(=O)N(Cc1ccc(Cl)cc1)c1ccc(C(=O)NCCSCc2ccco2)cc1` the value was 32.3% (active); for `CC(C)(C)NCc1cc(Br)ccc1OC1CCCC1`, 23.2%; for `Cc1ccc(SCc2cc(=O)[nH]c(N3CCCCC3)n2)cc1`, -9.2%.
In the case of `CCOC(=O)C1CSC(CC(=O)Nc2ccc(OCC)cc2)C(=O)N1` (stereo not given), the inhibition was 2.35%.
On to `Cc1cccc(-c2nc3ccc(C(=O)NCCN4CCN(C)CC4)cc3nc2-c2cccc(C)c2)c1`, for which the inhibition was 41.8% (active).
As to `CCN1/C(=C\c2ccc3ccccc3[n+]2CC)Sc2cc(C)ccc21`, the inhibition was 49.3% (active).
As for `Cc1ccc(NC(=O)CN2CCC3(O)CCCCC3C2c2ccc3c(c2)OCO3)c(C)c1` (stereo not given), the inhibition is 19.6%.
The figure for `N=c1c2c(-c3ccccc3)c(-c3ccccc3)n(Cc3ccccc3)c2ncn1CCCO` is 26.6% (active); for `CS(=O)(=O)Nc1cccc(C2=NN(S(=O)(=O)c3ccccc3)C(c3cccs3)C2)c1` (stereo not given) it is 22.3%; for `Clc1ccc(C2CC(c3cccs3)n3ncnc3N2)cc1Cl` (stereo not given) it is 31.9% (active).
The figure for `CCCCCCCCCCOC(=O)Cn1c(COc2cccc(OC)c2)[n+](C)c2ccccc21` is 78.9% (active); for `CN(c1ccccc1)S(=O)(=O)c1ccc(C(=O)NCCc2ccccc2)cc1` it is 24.1% (active).
As for `Cc1cc2c(cc1C)N(Cc1ccccc1)C1=NCCCN12`, the inhibition was 20.8%.
For the compound `O=C(CN1CCN(C(=S)NC2CCCC2)CC1)Nc1ccc(Oc2ccccc2)cc1`, the inhibition was 28.6% (active).
With `CCN1CCN(c2ccc([N+](=O)[O-])cc2C(=O)c2ccc(Cl)cc2)CC1`, the inhibition is 39.6% (active).
For `CC(C)OCCCNc1ncnc2c1[nH]c1ccc(F)cc12` the value was 39.2% (active); for `CCSc1nsc(NC(=O)Nc2cccc(C(C)=O)c2)n1`, 43.7% (active); for `OC(CNCC1CCCO1)Cn1c2ccc(Br)cc2c2cc(Br)ccc21` (stereo not given), 78.3% (active).
Turning to `O=[N+]([O-])c1ccc(N(CCO)Cc2ccccc2)c([N+](=O)[O-])c1`, the inhibition was 23.3%.
The figure for `CC(=O)Nc1ccc(S(=O)(=O)N(C)CC(=O)NCCC2=CCCCC2)cc1` is -0.53%.
For `COc1ccc(N=C2SC(C(=O)Nc3ccc(F)cc3)CC(=O)N2C)cc1` (stereo not given) the value was 4.38%.
The figure for `CC(NCc1ccccc1OC1CCCC1)c1ccccc1` (stereo not given) is 23.1%.
With `Cc1ccc(NC(=O)CN2C(=O)NC(C)(c3ccc(Cl)cc3)C2=O)c(Br)c1` (stereo not given), the inhibition is 18.8%.
In the case of `COc1ccc(C)cc1NC(=O)NCCCCc1ccccc1`, the inhibition was 4.53%.
